Jurkat NFkB inh = inhibitors of the PMA/ionomycin-induced NF-kB reporter in Jurkat cells; actives 0.53% (n = 330,000); PMA/ionomycin-induced NF-kB luciferase reporter, luminescence; inhibition, % at 4 µM; in the data active = inhibition above about 50%
Gli-Sufu block = Gli-Sufu pathway antagonism; Sufu-KO-LIGHT fibroblasts, Gli luciferase reporter luminescence; actives 0.74% (n = 340,000); inhibition, % at 5 µM; AID 588413;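 active = inhibition above about 55%, limit read from the data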
GalR3 antagonist = blocks the human galanin receptor 3; O60755; actives 0.44% (n = 360,000); inhibition, % at 3 µM; AID 651719; HEK293 GalR3-CNG cAMP membrane potential fluorescence; galR3 body fused to GalR1 C-terminus;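 active = inhibition above the screen-wide average plus 3 SD, cut at about 13% in these data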;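 also: forskolin and galanin both at EC90 stimulate the cells; cAMP rise reported by CNG channel membrane potential dye signal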
697 NFkB inh = inhibitors of the PMA/ionomycin-induced NF-kB reporter in 697 B cells; AID 435022; actives 0.33% (n = 330,000); 697 B-cell NF-kB luciferase reporter, 16 h; inhibition, % at 4 µM; in the data active = inhibition above about 35%
NR2F2 inh = inhibitors of human COUP-TFII (NR2F2); inhibition, % at 8.6 µM; P24468; AID 686940; HEK293T NGFI-A luciferase reporter, luminescence; actives 0.7% (n = 370,000);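 active = inhibition above a per-plate cutoff, mean inhibition of test wells between control levels plus 3 SD, cut at about 38% in these data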;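 also: cells cotransfected with COUP-TFII expression vector driving the NGFI-A reporter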
Target sequence (P24468 whole entry, looked up): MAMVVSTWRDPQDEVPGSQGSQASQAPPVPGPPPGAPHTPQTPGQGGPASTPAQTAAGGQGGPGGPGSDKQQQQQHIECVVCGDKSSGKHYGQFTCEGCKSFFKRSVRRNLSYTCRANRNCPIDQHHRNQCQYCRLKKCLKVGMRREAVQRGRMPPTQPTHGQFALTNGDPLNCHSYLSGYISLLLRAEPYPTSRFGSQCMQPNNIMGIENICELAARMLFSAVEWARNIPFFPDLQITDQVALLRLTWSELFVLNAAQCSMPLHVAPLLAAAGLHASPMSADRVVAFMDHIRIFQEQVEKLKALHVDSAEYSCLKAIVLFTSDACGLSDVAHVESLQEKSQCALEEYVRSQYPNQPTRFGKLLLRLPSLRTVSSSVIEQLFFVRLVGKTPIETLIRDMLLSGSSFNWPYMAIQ
Jurkat NFkB conf = inhibitors of the PMA/ionomycin-induced NF-kB reporter in Jurkat cells, retest. shares compounds with Jurkat NFkB inh. inhibition, % at 4 µM. AID 435020. actives 27% (n = 2,700). Jurkat NF-kB luciferase, 16 h;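 active = inhibition reaching about 45% at 4 µM in either replicate, limit read from the data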
697 NFkB conf = inhibitors of the PMA/ionomycin-induced NF-kB reporter in 697 B cells, retest. 697 B-cell NF-kB luciferase, 16 h. shares compounds with 697 NFkB inh. actives 35% (n = 2,000). inhibition, % at 4 µM; in the data active = inhibition mostly above about 28%, no sharp cut-off; inactive = mostly below about 22%
A number is an active result; - = inactive; . = not tested or not shown. Compounds with a hit are over-represented: about 2% of the library has one in this group of screens.

SMILES	Jurkat NFkB inh	Gli-Sufu block	GalR3 antagonist	697 NFkB inh	NR2F2 inh	Jurkat NFkB conf	697 NFkB conf
C=CCNC(=O)c1cc(-c2ccc(Br)cc2)on1	-	-	-	-	-	-	.
COc1ccccc1Oc1ccc2c(c1)C(=O)N(c1cccc(O)c1)C2=O	-	-	-	-	-	.	.
c1ccc(-c2csc(Nc3ccccn3)n2)cc1	-	-	-	-	-	-	-
Clc1ccc(-n2c(SCc3cccc4ccccc34)nnc2-c2ccccn2)cc1	.	.	.	.	-	.	.
C(=N\Nc1nc2ccccc2s1)/c1cccs1	-	-	-	-	-	.	-
CC(C)(C)c1ccc(NC(=O)Nc2ccc(F)cc2)cc1	-	-	-	-	-	-	-
COc1ccc2nc(NC(=O)c3ccc4ncsc4c3)sc2c1	-	-	.	-	.	-	.
O=C(NC(=S)Nc1ccccn1)c1ccc(-c2ccccc2)cc1	-	-	-	-	-	-	-
N#CC[n+]1cc(-c2ccc(Cl)cc2)n2c1CCC2	-	-	-	-	-	.	.
CCCn1c(N)c(C(=O)CSc2nc3ccccc3s2)c(=O)[nH]c1=O	-	-	-	-	-	.	-
Cc1ccc(N/C=C/C(=O)c2cccs2)cc1	-	-	-	-	-	-	-
O=C(c1ccccc1)n1c(=S)nc2ccccn21	-	-	-	-	-	-	-
Cc1cc(C)cc(NC(=O)c2cc(C)n(Cc3cccs3)c2C)c1	93	-	-	-	-	97	-
CCCc1ccc(-c2cc(C(=O)N3CCN(c4ccccn4)CC3)c3ccccc3n2)cc1	-	-	-	-	-	.	-
Cc1cc2nc(-c3ccc(NC(=O)C(C)C)cc3)oc2cc1C	-	-	-	-	-	-	-
COc1cc(SC)ccc1C(=O)Nc1ccc2c(c1)OCCO2	-	-	-	-	-	-	-
Cc1ccc(C2CCC3(CCC(=O)N3CCOC(=O)Nc3cccc(C#N)c3)CC2)cc1 (stereo not given)	.	.	.	.	-	.	.
CC(=O)Nc1cccc(-c2csc(Nc3ccc(C)cn3)n2)c1	-	-	-	-	-	-	-
NC(=O)CCCn1c(C(=O)c2cc(Cl)c(N)c(Cl)c2)c2ccc([N+](=O)[O-])cc2[n+]1[O-]	-	-	-	-	-	.	-
CCOc1ccc2oc(C(=O)Nc3nccs3)c(C)c2c1	-	-	-	-	-	-	-
CCCCNc1ncnc2c1cnn2-c1ccc(Cl)cc1	-	-	-	-	-	.	-
O=C(Nc1ccc2c(c1)OCCO2)Nc1ccc2c(c1)OCO2	-	-	-	-	-	-	.
O=C(NC1=NCCS1)c1ccc(Cl)c(Cl)c1	-	-	-	-	-	.	-
CCOC(=O)c1sc(NC(=O)Nc2ccccc2Cl)cc1C	-	-	-	-	-	-	-
Cc1ccccc1NC(=O)C1CCCN1S(=O)(=O)c1cccnc1 (stereo not given)	.	.	.	.	-	.	.
SMILES	Jurkat NFkB inh	Gli-Sufu block	GalR3 antagonist	697 NFkB inh	NR2F2 inh	Jurkat NFkB conf	697 NFkB conf
CC(C)(C)c1ccc(/C=C/C(=O)Nc2nncs2)cc1	-	-	-	-	-	-	.
CC(C)(C)C(=O)Nc1ccc(C(=O)OC2CCCCC2)cc1	-	-	.	-	.	-	-
CCC(=O)Nc1ccc2oc(-c3cccc(C)c3)nc2c1	-	-	-	-	-	.	-
Nn1c(SCC(=O)Nc2ccc(OCc3ccccc3)cc2)nnc1-c1cc(-c2ccc(Cl)cc2)n[nH]1	.	.	.	.	-	.	.
NC(=O)c1ccc(NC(=O)c2ccc(CN3CCOCC3)cc2)cc1	-	-	-	-	-	.	.
N#Cc1cccc(CNCC(=O)N2CCC3(CC2)OCCO3)c1	.	.	.	.	-	.	.
Cc1cccc(C)c1NC(=O)CN(C)C(=O)c1cccc(S(=O)(=O)N2CCN(c3ccccc3)CC2)c1	-	-	-	-	-	.	.
Cc1ccc(-c2nc3cc(NC(=O)C(C)C)ccc3o2)cc1	-	-	-	-	-	-	-
Cc1ccc(OCc2cc(C(=O)N3CCCCCCC3)no2)cc1C	-	-	-	-	-	.	.
COc1ccc(-n2ncc3c(NCC(C)C)ncnc32)cc1	-	-	-	-	-	-	-
Nc1nn2cc(-c3ccccc3)nc2c2ccccc12	-	-	-	-	-	-	.
Cc1ccc(-c2nc3cc(NC(=O)C(C)C)ccc3o2)cc1C	-	-	-	-	-	-	-
COc1ccc(-c2csc(Nc3ccccn3)n2)cc1OC	-	-	-	-	-	-	-
O=[N+]([O-])c1ccc(N2CCCCC2)s1	-	-	-	-	-	.	.
Clc1ccc(-c2cnn3c(-c4ccncc4)ccnc23)cc1	-	-	-	-	-	-	-
O=C(Nc1ccc2c(c1)OCO2)c1ccc(Br)s1	-	-	-	-	-	-	.
COc1ccc2oc(C(=O)Nc3nccs3)c(C)c2c1	-	-	-	-	-	-	-
NC(=O)c1ccccc1OCC(=O)Nc1ccc(Cl)c(Cl)c1	-	-	-	-	-	-	-
Cc1ccc2nc(-c3ccc(NC(=O)C(C)Sc4nncs4)cc3)sc2c1 (stereo not given)	-	-	-	-	-	-	.
COc1ccc(-c2cc(-c3ccccc3)no2)cc1	-	-	-	-	-	-	-
Oc1cccc(/C=C/c2ccc3cccc(O)c3n2)c1	-	-	-	-	-	-	-
Cc1c(C(=O)OC2CCC(C)CC2)[nH]c2c1C(=O)CCC2 (stereo not given)	-	-	-	-	-	-	.
CCC(C)c1ccc(-c2cc(C(=O)OCC(=O)Nc3cc(C)on3)c3ccccc3n2)cc1 (stereo not given)	-	-	-	-	-	.	-
C/C(=N/N=C/c1ccc(N(C)C)cc1)c1ccccc1	-	-	-	-	-	-	-
Cc1ccnc(NC(=O)CCCOc2cc(=O)n(C)c3ccccc23)c1	66	-	-	61	-	58	48
SMILES	Jurkat NFkB inh	Gli-Sufu block	GalR3 antagonist	697 NFkB inh	NR2F2 inh	Jurkat NFkB conf	697 NFkB conf
COc1cc(/C=N/NC(=S)Nc2cccc(C(=O)O)c2)ccc1O	54	-	-	38	-	50	38
Fc1ccc(-c2csc(Nc3ccccn3)n2)c(F)c1	-	-	-	-	-	-	-
Cc1ccc(-c2csc(Nc3ccccn3)n2)cc1	-	-	-	-	-	-	-
COc1ccc(NC(=O)C2Cc3c(-c4cccc(C(N)=O)c4)ccnc3O2)cc1OC (stereo not given)	.	.	-	.	-	.	.
CCOC(=O)[C@]12CCCC3=C1N(CCC3)C(=O)[C@@H](CC(=O)NCCCN1CCCC1=O)C2	.	.	.	.	-	.	.
CN(C)c1ccc(C(=O)c2ccc(N(C)C)c3ccccc23)cc1	-	-	-	-	-	.	-
COc1ccc2nc(Nc3ccccc3OC)sc2c1	-	-	-	-	-	-	.
COc1ccc(-c2c(C)nc3c(-c4ccsc4)cnn3c2N)cc1	-	-	-	-	-	-	-
CC(=O)OC12CCCN(C1)/C(=C/c1ccccc1)C2 (stereo not given)	.	.	.	.	-	.	.
CC1CCN(c2nc3ccc(C(=O)O)cc3s2)CC1	83	-	-	52	-	78	42
COc1cc(OC)cc(C(=O)N2CCCC(c3nc(-c4ccc(C)o4)no3)C2)c1 (stereo not given)	-	-	-	-	-	.	.
CN1CCN(c2ccc(NC(=O)c3sc4ccccc4c3Cl)cc2)CC1	-	-	-	-	-	-	.
CCCCN(C)C(=O)c1cc2cc3ccc(OC)cc3nc2s1	-	-	-	-	-	-	-

Screens: PubChem BioAssay, several laboratories
